The results in this text go back to PubChem BioAssay AID485344 (National Center for Advancing Translational Sciences (NCATS), 2010).

“And” between values parts separate entries of the source, which are not always exact repeats. Equal values may be shown once. In all, about 340,000 compounds went through this assay and about 6,900 (2%) were called active. Cut-off read from the data, not from the text of the source: active = inhibition above about 30%; inactive = below that, where a call was filed. This excerpt belongs to a sample that is enriched for actives. More than one record can exist for a structure, and the calls need not agree.

D(2) dopamine receptor (Homo sapiens), sequence (P14416 whole entry, looked up): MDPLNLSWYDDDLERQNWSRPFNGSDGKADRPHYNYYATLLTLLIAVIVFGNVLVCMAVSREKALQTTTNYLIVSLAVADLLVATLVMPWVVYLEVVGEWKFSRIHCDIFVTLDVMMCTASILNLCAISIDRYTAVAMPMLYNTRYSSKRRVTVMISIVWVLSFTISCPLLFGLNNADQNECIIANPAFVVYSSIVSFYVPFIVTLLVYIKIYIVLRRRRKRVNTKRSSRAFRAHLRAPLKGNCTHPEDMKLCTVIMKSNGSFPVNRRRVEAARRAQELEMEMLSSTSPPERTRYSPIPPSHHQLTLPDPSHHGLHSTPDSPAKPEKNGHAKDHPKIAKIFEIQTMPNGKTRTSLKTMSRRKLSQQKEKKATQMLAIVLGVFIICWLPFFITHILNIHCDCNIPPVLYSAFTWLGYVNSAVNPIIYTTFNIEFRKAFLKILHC

The target of the test is D(2) dopamine receptor (Homo sapiens) (UniProt P14416). The experiment in a line: HTS Assay for Allosteric Antagonists of the Human D2 Dopamine Receptor: Primary Screen for Antagonists. Note: 0% is about no effect. The settings on record: HEK293 TREx D2 cells, calcium flux, dopamine EC80; at 10 µM; stronger effect = higher value. Summed up:
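Tetracycline-induced HEK293 T-REx cells expressing D2 force-coupled to calcium signalling were dye-loaded, exposed to compound for 180 s, then challenged with an EC80 of dopamine; calcium flux was followed kinetically for a further 180 s.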
With `Cc1ccccc1OCCC(=O)OCC(=O)NCCc1ccc(S(N)(=O)=O)cc1`, the inhibition is -20% (inactive).

As for `COc1cccc(-n2c(SCC(=O)c3c[nH]c4ccccc34)nc3ccccc3c2=O)c1`, the inhibition is -2.99% (inactive). To `Cc1ccc(OCCCC(=O)Nc2ccc3c(c2)OCCO3)cc1` belongs -2.09% (inactive); to `CC(C)(C)OC(=O)Nc1ccc([C@@H](NC(=O)OC(C)(C)C)C(=O)OC(C)(C)C)cc1`, 5.44% (inactive). Turning to `CCOC(=O)COc1ccc(Cl)cc1C1NC(=O)NC(C)=C1C(C)=O` (configuration not stated), the inhibition was 30.8% (active). To `Cc1cc(C)n2nc(C(=O)OCC(=O)N(C)CC(=O)Nc3ccc(F)cc3)nc2n1` belongs 7.08% (inactive); to `COc1ccccc1C(=O)NC(CCSC)C(=O)N1CCN(C(C)=O)CC1` (configuration not stated), 17.9% (inactive); to `O=C(Nc1cccc(C(=O)NC2CC2)c1)c1ccc(F)c(S(=O)(=O)N2CCOCC2)c1`, -7.88% (inactive).

Turning to `CN(C(=O)Cn1nnc(-c2ccc(F)cc2)n1)C1CCS(=O)(=O)C1` (configuration not stated), the inhibition is 9.49% (inactive). Regarding `O=C(O)Cc1sc(-c2ccccc2)nc1-c1cccs1`, the inhibition is 3.67% (inactive). To `CC(C)c1ccc(S(=O)(=O)N2CCN(C(C)C(=O)NC3CCCC3)CC2)cc1` (configuration not stated) belongs -16.2% (inactive). Under `O=C(c1ccc(Cl)nc1)N1CCN(S(=O)(=O)c2ccc3c(c2)OCCO3)CC1` stands -22.8% (inactive). `CCCn1cc(SCC(N)=O)c2ccccc21`: the inhibition was 31.1% (active). As for `CCOc1ccc(S(=O)(=O)N2CCC(c3ccccc3)CC2)cc1C(=O)O`, the inhibition was -17.4% (inactive). To `COc1ccc(C2(C)ON(c3ccccc3C(F)(F)F)C2=O)cc1` (configuration not stated) belongs -4.74% (inactive); to `OCCC1CN(Cc2ccc(Oc3ncccn3)cc2)CCN1CCc1ccccc1` (configuration not stated), -20.6% (inactive); to `COc1ccccc1N1CCN(C(=O)c2cc3c(-c4ccc(Cl)cc4)nn(C)c3s2)CC1`, 31% (active).

Consider `CCC(C)(C)NC(=O)CN(C(=O)C(=O)Nc1ccc2c(c1)OCCO2)C(C)(C)CC`, for which the inhibition is -4.87% (inactive). To `N#CCCCn1c(O)c(N=NC(=O)C(O)c2ccccc2)c2ccccc21` (configuration not stated) belongs 38.5% (active); to `CC1CN(CCOc2ccccc2[N+](=O)[O-])CC(C)O1` (configuration not stated), 1.8% (inactive); to `CCCc1nnc(NC(=O)CN2C(=O)c3ccccc3S2(=O)=O)s1`, 2.63% (inactive). To `CCN(CC(=O)Nc1ccc(OC)cc1)C(=O)c1ccc(Cl)c(S(=O)(=O)N2CCCC2)c1` belongs -15.2% (inactive); to `Cc1n[nH]c(=O)c2c(NC(=O)CSc3cc(Cl)ccc3Cl)oc(C)c12`, 10% (inactive); to `CC(NC(=O)c1cc(-c2ccccc2)on1)c1ccccc1` (configuration not stated), 11.6% (inactive). Take `COc1ccc(C(=O)Oc2ccc(-c3nnco3)cc2)cc1S(=O)(=O)N1CCOCC1`: the inhibition was 14.7% (inactive).

In the case of `C=C(C)COc1ccc(-c2nc(N)ncc2-c2ccccc2OC)c(O)c1`, the inhibition is -11.9% (inactive). In the case of `COc1cc(OC)cc(C(=O)NCC(=O)N2CCCCCCC2)c1`, the inhibition is 33.6% (active). In the case of `CCO[C@H]1OC(C(=O)N2CCOCC2)=C[C@@H](c2ccc3c(c2)OCO3)[C@@H]1CCCO`, the inhibition is 2.11% (inactive). Under `CC(C)C[C@H](NC(=O)C1CCC(CNC(=O)[C@@H]2CCCN2C(=O)OC(C)(C)C)CC1)C(=O)O` (some centres not stated) stands -15.8% (inactive); under `COc1cccc2c(=O)n(CC(=O)N3CCCCCC3)ccc12`, 5.43% (inactive); under `Cc1ccccc1C(=O)NCC(c1ccco1)N1CCc2ccccc21` (configuration not stated), -18.5% (inactive). For `Cc1n[nH]c(=O)c2c(NC(=O)COC(=O)c3ncc(Cl)c(Cl)c3Cl)oc(C)c12`, the inhibition is -6.33% (inactive). For `CCOc1ccccc1C(=O)NC1CC2CCCC(C1)N2Cc1ccccc1` (configuration not stated), the inhibition was 92.5% (active). For `CC(=O)c1cccc(CN2CCC(CO)(Cc3ccccc3)CC2)c1`, the inhibition is 3.1% (inactive). Consider `CC(C)c1ccc2c(c1)c(SC(C)(C)C)c(CC(C)(C)C(=O)O)n2Cc1ccc(Cl)cc1`, for which the inhibition is 6.19% (inactive) and 47.1% (active). Under `Cc1ccc(S(=O)(=O)N2CCN(c3ccccc3)CC2)cc1C` stands 26.6% (inactive). To `CC(C)C(=O)Nc1cccc(NC(=S)NC(=O)C(c2ccccc2)c2ccccc2)c1` belongs -3.17% (inactive); to `COc1ccccc1CNC(=O)CCCN1C(=O)NC2(CCCC2)C1=O`, 0.109% (inactive); to `O=C(Nn1cnc2ccccc2c1=O)c1ccccc1`, 31.2% (active).

As to `Cc1onc(C(=O)NN)c1-c1csc(COc2ccccc2)n1`, the inhibition is 20.6% (inactive). To `O=C(OCC(=O)N1CCN(C(=O)c2ccco2)CC1)c1ccc(Cl)c(Cl)c1` belongs 20.1% (inactive); to `CC(C)[C@@H](NC(=O)OC(C)(C)C)C(=O)NCC1CCC(C(=O)N[C@@H](Cc2ccccc2)C(=O)O)CC1` (some centres not stated), 31.8% (active); to `Cc1ccc(NC(=O)C(c2ccccc2)N2CCN(C(=O)c3ccco3)CC2)cc1` (configuration not stated), -0.875% (inactive). Under `CN(CC(=O)NCC(c1ccccc1)N1CCCC1)S(=O)(=O)c1ccc(Cl)cc1` (configuration not stated) stands 11.7% (inactive); under `CCCCC(CCC(=O)Nc1ccc(C(=O)OCC)cc1)C(=O)O` (configuration not stated), 4.1% (inactive). In the case of `Cc1ccc(S(=O)(=O)NCCC(=O)NC2CCN(Cc3ccccc3)CC2)cc1`, the inhibition was 27.4% (inactive). Under `CC1CCCCN1C(=S)NCc1ccccc1` (configuration not stated) stands 31.9% (active); under `CCc1ccc(CN(C)C(C)C(=O)Nc2ccc(S(=O)(=O)N3CCCC3)cc2)cc1` (configuration not stated), 12.7% (inactive). As for `Cc1sc2nc(COC(=O)C(NC(=O)c3ccc(Cl)cc3Cl)C(C)C)[nH]c(=O)c2c1C` (configuration not stated), the inhibition was 4.89% (inactive).

As for `COc1cc(C(c2c(NC(=O)c3ccco3)sc(C)c2C)N2CCOCC2)cc(OC)c1OC` (configuration not stated), the inhibition was -0.625% (inactive). Under `COc1cc(/C=C/C(=O)N2CCc3ccccc3C2)cc(OC)c1OC` stands -15.7% (inactive); under `Cc1occc1-c1nnc(SCC(=O)NC2CCCCC2)o1`, 6.65% (inactive); under `Cc1ccccc1-c1cc(C(=O)NCc2cccs2)n(CC2CC(c3cccnc3)=NO2)n1` (configuration not stated), 37.9% (active).

In the case of `CC1CCCN(CCOCCOc2ccccc2-c2ccccc2)C1` (configuration not stated), the inhibition is 80.4% (active). To `CCn1c(SCC(=O)Nc2nccs2)nnc1-c1ccncc1` belongs 10.6% (inactive); to `CCn1nc(C(=O)NNC(=O)C2CSC3(C)CCC(=O)N23)c2ccccc2c1=O` (configuration not stated), -19.4% (inactive).

`CCOc1ccc(CC(=O)NCCS(=O)(=O)N2CCN(c3ccccc3)CC2)cc1`: the inhibition was -11.3% (inactive).
